# High-throughput results (PubChem)
# BAZ2B inh = BAZ2B (human) inhibition | hit rate 4.4% among 360,000 | AlphaScreen BAZ2B-H3K14Ac peptide displacement | Q9UIF8 | Potency, µM (doses to about 114 µM), for the others: at the top dose activity change, negative = inhibition, hits mostly inhibitors; note: % is set by controls: 0 for no effect and ±100 for the full control effect; nearly all actives have a fitted effect of over 60% in size
# Target sequence (Q9UIF8 whole entry, looked up): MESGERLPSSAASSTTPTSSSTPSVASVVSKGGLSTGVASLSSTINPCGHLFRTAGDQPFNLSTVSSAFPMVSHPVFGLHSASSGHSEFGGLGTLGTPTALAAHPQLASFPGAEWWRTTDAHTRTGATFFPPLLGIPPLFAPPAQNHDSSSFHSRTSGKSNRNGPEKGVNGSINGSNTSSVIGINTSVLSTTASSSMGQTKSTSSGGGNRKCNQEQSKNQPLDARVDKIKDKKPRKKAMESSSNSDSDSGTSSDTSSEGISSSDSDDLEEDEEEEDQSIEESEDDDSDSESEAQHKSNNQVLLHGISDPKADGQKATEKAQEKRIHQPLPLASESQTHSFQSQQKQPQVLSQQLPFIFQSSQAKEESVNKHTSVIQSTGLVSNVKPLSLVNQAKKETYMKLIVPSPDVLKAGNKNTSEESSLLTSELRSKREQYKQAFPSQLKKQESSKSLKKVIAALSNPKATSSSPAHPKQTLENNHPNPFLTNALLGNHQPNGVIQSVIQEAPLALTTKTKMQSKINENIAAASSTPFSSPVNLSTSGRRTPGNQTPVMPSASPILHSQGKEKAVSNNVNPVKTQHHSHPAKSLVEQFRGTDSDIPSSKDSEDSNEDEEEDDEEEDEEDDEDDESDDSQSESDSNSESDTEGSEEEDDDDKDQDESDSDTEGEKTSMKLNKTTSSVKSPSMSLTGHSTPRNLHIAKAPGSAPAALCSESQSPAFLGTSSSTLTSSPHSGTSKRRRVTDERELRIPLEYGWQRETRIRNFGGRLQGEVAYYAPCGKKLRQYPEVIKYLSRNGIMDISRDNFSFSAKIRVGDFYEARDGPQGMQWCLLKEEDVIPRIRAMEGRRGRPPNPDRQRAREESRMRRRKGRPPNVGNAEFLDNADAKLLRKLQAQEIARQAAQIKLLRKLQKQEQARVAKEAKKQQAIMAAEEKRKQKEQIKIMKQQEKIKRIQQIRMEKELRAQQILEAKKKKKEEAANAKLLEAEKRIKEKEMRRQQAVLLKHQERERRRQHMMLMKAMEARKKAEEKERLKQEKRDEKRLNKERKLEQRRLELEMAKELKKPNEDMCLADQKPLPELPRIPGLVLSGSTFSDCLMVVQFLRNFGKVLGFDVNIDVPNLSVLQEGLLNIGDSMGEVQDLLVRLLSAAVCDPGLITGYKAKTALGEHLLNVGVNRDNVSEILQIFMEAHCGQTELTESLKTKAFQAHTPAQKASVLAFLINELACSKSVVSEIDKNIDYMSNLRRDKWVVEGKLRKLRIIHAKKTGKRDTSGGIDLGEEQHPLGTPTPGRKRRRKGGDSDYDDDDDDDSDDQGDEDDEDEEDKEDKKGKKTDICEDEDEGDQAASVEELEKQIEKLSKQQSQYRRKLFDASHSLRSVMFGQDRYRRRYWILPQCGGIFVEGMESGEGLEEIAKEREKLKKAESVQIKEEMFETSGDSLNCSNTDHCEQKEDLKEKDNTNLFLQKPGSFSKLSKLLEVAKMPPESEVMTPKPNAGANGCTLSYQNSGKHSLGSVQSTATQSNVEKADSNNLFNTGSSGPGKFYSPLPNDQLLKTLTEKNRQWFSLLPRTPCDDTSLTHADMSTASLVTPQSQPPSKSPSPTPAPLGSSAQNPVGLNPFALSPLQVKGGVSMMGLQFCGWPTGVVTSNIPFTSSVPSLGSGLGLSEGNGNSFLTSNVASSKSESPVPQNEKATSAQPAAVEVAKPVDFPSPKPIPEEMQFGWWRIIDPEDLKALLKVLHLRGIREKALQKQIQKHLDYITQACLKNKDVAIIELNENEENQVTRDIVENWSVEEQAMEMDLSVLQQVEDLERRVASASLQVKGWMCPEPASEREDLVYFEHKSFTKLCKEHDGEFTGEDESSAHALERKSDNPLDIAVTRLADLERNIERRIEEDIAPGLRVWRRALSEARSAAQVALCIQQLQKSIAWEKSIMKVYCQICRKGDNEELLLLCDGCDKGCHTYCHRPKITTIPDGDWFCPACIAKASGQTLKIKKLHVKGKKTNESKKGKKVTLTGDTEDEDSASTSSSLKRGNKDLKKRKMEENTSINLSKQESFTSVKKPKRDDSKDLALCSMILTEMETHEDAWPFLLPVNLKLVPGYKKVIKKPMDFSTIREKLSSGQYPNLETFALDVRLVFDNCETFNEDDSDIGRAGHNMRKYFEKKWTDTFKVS
#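 BAZ2B (50 nM) with biotin-H3(5-23)K14Ac peptide (50 nM) in PBS pH 7.4, 0.01% Tween-20, preformed 30 min, then compound 30 min at room temperature; top concentration 110uM. AlphaScreen streptavidin donor/nickel chelate acceptor beads (10 ug/mL final), 20 min dark, signal read.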
# JMJD2A Tudor = blocks the human JMJD2A Tudor domain; O75164; AlphaScreen JMJD2A-Tudor / H3K4me3 peptide binding; Potency, µM (highest dose often 114 µM), for the others: at the top dose activity change, negative = inhibition, most hits filed as inhibitors; hit rate 4.4% among 390,000; note: % is set by controls: 0 for no effect and ±100 for the full control effect; nearly all actives have a fitted effect of over 50% in size
# G9a block = blocks human histone lysine methyltransferase G9a | Q96KQ7 | G9a H3K9 monomethylation, AlphaScreen, 2 h | Potency, µM (top dose mostly 102 µM), without a hit: at the highest dose activity, negative = inhibition, most hits filed as inhibitors | hit rate 8.8% among 350,000 | AID 504332; note: % is set by controls: 0 for no effect and ±100 for the full control effect; nearly all actives have a fitted effect of over 75% in size
#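 Compounds were preincubated with 20 nM G9a for 15 min, after which biotinylated H3K9 peptide (500 nM) and SAM (20 uM) started a 2 h room-temperature reaction. Monomethylated product was quantified by antibody-based AlphaScreen chemiluminescence.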
# ALOX12 inh = blocks human arachidonate 12S-lipoxygenase | P18054 | hit rate 1.1% among 580,000 | purified 12hLO, xylenol orange hydroperoxide absorbance | Potency, µM (highest dose often 108 µM), for inactives: at the highest dose activity change, negative = inhibition, hits mostly inhibitors | AID 1671190; note: % is set by controls: 0 for no effect and ±100 for the full control effect
#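 Hydroperoxide product was detected by ferrous iron/xylenol orange as the 573 to 405 nm absorbance ratio. Arachidonic acid at 40 uM (final) was turned over for 30 min at room temperature by 150 nM human 12hLO, pH 7.0 Hepes buffer, after 15 min compound preincubation.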
# Sfp PPTase inh = blocks B. subtilis Sfp PPTase activity. Q9F4F7. Biochemical Sfp PPTase activity, qHTS. Potency, µM, for the others: largest response in the series, negative = inhibition, hits mostly inhibitors. hit rate 3.5% among 310,000. AID 1490;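 note: the enzyme is Sfp with the accession as filed and its product quenches rhodamine fluorescence; 0% = enzyme reaction without inhibitor and -100% = no enzyme wells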
#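 Buffer: 50 mM Hepes-Na pH 7.6, 10 mM MgCl2, 0.01% Nonidet P-40, 0.01% BSA. Enzyme 15 nM, pre-exposed to compound 15 min; substrates then added and fluorescence change tracked over 30 min.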
# HP1b chromo inh = inhibitors of HP1-beta chromodomain binding to methylated histone tails. hit rate 0.56% among 390,000. Potency, µM (series often up to 114 µM), without a hit: at the highest dose activity change, negative = inhibition, actives largely listed as inhibitors. AlphaScreen HP1-beta / biotin-H3K9me3 peptide binding. P83916; note: nearly all actives have a fitted effect of over 70% in size
#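 HP1-beta protein (50 nM final) preincubated 30 min at room temperature with biotinylated H3(1-18)K9me3 peptide (50 nM) in PBS pH 7.4, 0.01% Tween-20, then compound added for 30 min. AlphaScreen streptavidin donor/nickel chelate acceptor beads (10 ug/mL final), 30 min dark, luminescence read.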
# Numbers without * were called inactive; ? = inconclusive; · = no result given; [ ] = remark or other dose. A selection: hits, their analogues and other compounds. The true share with any hit is near 8.7%. Calls come from the whole dose curve; as a rule, active = well fitted curve in the direction sought with a large enough effect; inconclusive = small, poorly fitted or top-dose-only effect, or another doubt; inactive = no such curve, though single readings can be large; an effect the other way counts as inactive or inconclusive. Potency is the fitted concentration of half-maximal effect.
SMILES,BAZ2B inh,JMJD2A Tudor,G9a block,ALOX12 inh,Sfp PPTase inh,HP1b chromo inh
S=c1[nH]nc(COc2ccc(Cl)cc2)n1C1CCCCC1,15%,-18%,?,?,16%,21%
COc1ccc([N+](=O)[O-])cc1NC(=O)CCS(=O)(=O)c1ccc(Br)cc1,50µM*,40µM*,14µM*,-26%,12%,?
Nc1n[nH]c(N)c1N=Nc1cccc(C(F)(F)F)c1,40µM*,?,71µM*,0%,0%,-1%
COc1cc(/C=C2\C(=O)NN(c3ccccc3)C2=O)cc([N+](=O)[O-])c1O,56µM*,89µM*,16µM*,?,?,?
NC(=O)CN1CCN(S(=O)(=O)c2ccc(Cl)cc2F)CC1,·,·,·,-1%,·,·
CN(C)CCCOc1cccc(Cl)c1,79µM*,18µM*,14µM*,?,-19%,?
Cc1ccc(S(=O)(=O)N2CCN(S(=O)(=O)c3ccccc3)C2c2ccc(N(C)C)cc2)cc1 (stereo unspecified),?,?,8.9µM*,-21%,2%,-13%
Cc1cccc(C(=O)NCC(=O)NC(C)c2ccc(-n3ccnc3)cc2)c1 (stereo unspecified),-19%,-14%,2%,18%,·,21%
NC(=O)c1c(NC(=O)c2ccco2)sc2c1CCC2,-1%,-2%,11%,2%,-8%,28%
O=C(NNC(=O)c1cccnc1)NC1CCCCC1,4%,-8%,-24%,-19%,13%,24%
COc1ccccc1-c1nc(C#N)c(NCc2ccc(F)cc2)o1,50µM*,-34%,?,0%,-3%,?
CC(C)C(=O)N1CCC(n2nccc2NC(=O)CCc2ccccc2)CC1,-2%[57.1 µM],25µM*,2%,-6%,4%,9%
COc1ccc(OC)c(NC(=O)c2cnc(N3CCOCC3)c3ccccc23)c1,·,·,·,9%,·,·
O=C1C(c2ccc(C(F)(F)F)cc2)=C(NC2CCCCCC2)c2ccccc21,·,·,·,-7%,·,·
O=C(COC(=O)c1cc(S(=O)(=O)N2CCc3ccccc3C2)ccc1Cl)NCc1ccco1,?,79µM*,40µM*,-9%,45µM*,?
Nc1nnc(CC(=O)N/N=C/c2ccc(-c3ccccc3)o2)s1,?,-29%,-17%[59 µM],10%,?,15%
O=[N+]([O-])c1ccc(/C=N/Nc2nc(N3CCCC3)nc(N3CCCC3)n2)o1,-5%,-31%,-10%[59 µM],5%,-2%,11%
CN1CCC(N2CCC[C@@H](O)[C@H](NC(=O)c3ccc(OCC(N)=O)cc3)C2)CC1,·,·,·,53%[176 µM],·,·
CC1CCN(S(=O)(=O)c2ccc3c(c2)CCC(=O)N3CC(=O)Nc2cccc(C#N)c2)CC1,50µM*,-32%,3%[12.7 µM],6%,·,-21%
COc1cc(C2Oc3cc(C4Oc5cc(O)cc(O)c5C(=O)C4O)ccc3OC2CO)ccc1O (stereo unspecified),-31%,-14%,50µM*,?,-2%,19%
CCCc1noc(-c2ccn3c(CNC(=O)c4ccc(CC)cc4)nnc3c2)n1,·,·,·,40µM*,·,·
Cn1ccc(NC(=O)C2(C)COCc3cnc(Nc4ccccc4)nc32)n1 (stereo unspecified),·,·,·,-19%[176 µM],·,·
OC[C@H]1OC(Nc2ccc(N=Nc3ccccc3)cc2)[C@@H](O)[C@@H](O)[C@@H]1O (stereo partly specified),?,-35%,·,462%,-2%,11%
COc1ccc(C2C(C#N)=C(N)Oc3c2oc(CO)cc3=O)cc1 (stereo unspecified),·,6%[11.4 µM],?,0%,56µM*,54%
COC(=O)C1=C(C)N(Cc2ccc(Cl)cc2)C(=S)NC1c1ccccc1 (stereo unspecified),·,·,·,40µM*,·,·
SMILES,BAZ2B inh,JMJD2A Tudor,G9a block,ALOX12 inh,Sfp PPTase inh,HP1b chromo inh
O=C(C[C@@H]1O[C@H](CNC(=O)Nc2ccccc2)[C@@H](O)[C@H]1O)NCCN1CCOCC1,·,·,·,41%[176 µM],·,·
COc1ccc(N2CCN(CC(O)COc3ccc4c(c3)CCC4)CC2)cc1 (stereo unspecified),35µM*,56µM*,?,-25%,-11%,?
O=C(OCC(=O)N1CCCC1)c1cn(-c2ccccc2)nc1-c1ccc(F)cc1,·,·,·,-6%,·,·
CCn1c(-c2ccc(Cl)cc2)n[nH]c1=S,3%,5µM*,1.3µM*,?,2%,-3%
CC1CCN(S(=O)(=O)c2ccc3c(c2)C(Cl)(Cl)C(=O)N3)CC1,·,·,·,40µM*,·,·
COc1cc(Cl)ccc1-c1nc(C2CC(=O)N(C3CCCCC3)C2)no1 (stereo unspecified),·,·,·,3%,·,·
CCn1nc(C(=O)OC(C)C(N)=O)c2ccccc2c1=O (stereo unspecified),·,·,·,9%,·,·
Cc1ccc(Cn2c(Sc3ccccc3)nc3c2c(=O)[nH]c(=O)n3C)cc1,·,·,·,2%,·,·
CC(=O)N1CCC(C(=O)NCCc2ccccc2C(F)(F)F)CC1,·,·,·,6%,·,·
CCN(CC)c1ccc(NC(=O)CN2C(=O)c3cccnc3Oc3ccccc32)c(C)c1,?,?,8.9µM*,-30%,·,-20%
S=C(NCCCN1CCOCC1)N1CCN(c2nc(-c3ccccc3)cs2)CC1,?,?,56µM*,-4%,45µM*,-14%
COC(=O)CSC1=C(C#N)C(c2cccc(F)c2)CC(=O)N1 (stereo unspecified),0%,-16%,·,?,20%,12%
CCCNC(=O)c1nnsc1S(=O)(=O)c1ccc(Cl)cc1,-12%,-14%,13µM*,-9%,13µM*,16%
CCOC(=O)c1c(CN2CCCCC2)oc2ccc(OC)cc12,-32%,?,19%[2.33 µM],?,-3%,23%
COc1ccc(N2CCN(CCCNC(=O)c3ccc4nc(Cc5ccccc5)oc4c3)CC2)cc1,40µM*,32µM*,14µM*,?,·,-33%[57 µM]
CC(C)c1ccc(NC(=O)C2CC(=O)NC(N3CCN(c4ccc(F)cc4)CC3)=N2)cc1 (stereo unspecified),·,·,·,5%,·,·
Cc1nn(-c2ccccc2)c(C)c1CC(=O)N1CCN(S(=O)(=O)c2ccc(F)cc2F)CC1,·,·,·,8%,·,·
CC1=C(C(=O)OCc2ccccc2)C(c2ccc(Cl)cc2Cl)NC(=O)N1CCCC(=O)O (stereo unspecified),-39%,-21%,56µM*,·,?,66%
COc1ccc(OC)c(NC2c3ccccc3C(=O)N2c2cccnc2)c1 (stereo unspecified),-14%,-33%,50µM*,-3%,-30%,44%
CCn1ncnc1C1CC(=O)Nc2cc(OC)c(NC(=O)CC(C)C)cc21 (stereo unspecified),·,·,·,26%,·,·
